Only some compounds are listed: those with a hit (about 1.4% of all), similar ones and a draw of the others.
GLD-1 RNA inh: GLD-1-TGE RNA interaction inhibition (C. elegans); Q17339; purified GLD-1 + fluorescein TGE RNA, fluorescence polarization; inhibition, % at 5.96 µM; 320,000 tested, 0.44% active;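 active = percent inhibition above a per-plate cutoff, the plate mean of test compounds plus 3 SD, cut at about 30% in these data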
MCL1-BIM inh: disrupts human MCL1 binding to BIM-BH3 peptide. Q07820. inhibition, % at 10.9 µM. AID 2057. 320,000 tested, 0.68% active. GST-MCL1 / FITC-Bim-BH3 fluorescence polarization;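 active = inhibition above the mean inhibition of all tested compounds plus 3 SD, set per campaign, cut at about 40% in these data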;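 also: higher means more loss of mP so more displacement of Bim peptide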
Bcl-xL primary: inhibitors of human Bcl-xL; GST-Bcl-xL / FITC-Bim BH3 peptide fluorescence polarization; Q07817; 320,000 tested, 0.7% active; inhibition, % at 10.9 µM;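 active = inhibition above the mean of all tested compounds plus 3 SD, cutoff set per campaign, cut at about 30% in these data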;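 also: inhibitors lower millipolarization by displacing the labeled peptide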
MEX-5 binding: C. elegans MEX-5 TCR-2 RNA binding activity | Q9XUB2 | MEX-5/FITC-TCR2 RNA binding, fluorescence polarization; hits give low values | activity score (negative = inhibition of binding), % at 10 µM | 300,000 tested, 0.38% active | AID 1832;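 active = inhibition past about -25% in most replicates, and total fluorescence under double the plate's negative control median, limit read from the data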
eLon inh: inhibits E. coli Lon protease | P0A9M0 | purified E. coli Lon protease, fluorescence polarization | inhibition, % at 7.94 µM | 360,000 tested, 0.42% active | AID 602123; in the data active = inhibition above about 13%, passing the limit was not always enough
Target sequence (P0A9M0 whole entry, looked up): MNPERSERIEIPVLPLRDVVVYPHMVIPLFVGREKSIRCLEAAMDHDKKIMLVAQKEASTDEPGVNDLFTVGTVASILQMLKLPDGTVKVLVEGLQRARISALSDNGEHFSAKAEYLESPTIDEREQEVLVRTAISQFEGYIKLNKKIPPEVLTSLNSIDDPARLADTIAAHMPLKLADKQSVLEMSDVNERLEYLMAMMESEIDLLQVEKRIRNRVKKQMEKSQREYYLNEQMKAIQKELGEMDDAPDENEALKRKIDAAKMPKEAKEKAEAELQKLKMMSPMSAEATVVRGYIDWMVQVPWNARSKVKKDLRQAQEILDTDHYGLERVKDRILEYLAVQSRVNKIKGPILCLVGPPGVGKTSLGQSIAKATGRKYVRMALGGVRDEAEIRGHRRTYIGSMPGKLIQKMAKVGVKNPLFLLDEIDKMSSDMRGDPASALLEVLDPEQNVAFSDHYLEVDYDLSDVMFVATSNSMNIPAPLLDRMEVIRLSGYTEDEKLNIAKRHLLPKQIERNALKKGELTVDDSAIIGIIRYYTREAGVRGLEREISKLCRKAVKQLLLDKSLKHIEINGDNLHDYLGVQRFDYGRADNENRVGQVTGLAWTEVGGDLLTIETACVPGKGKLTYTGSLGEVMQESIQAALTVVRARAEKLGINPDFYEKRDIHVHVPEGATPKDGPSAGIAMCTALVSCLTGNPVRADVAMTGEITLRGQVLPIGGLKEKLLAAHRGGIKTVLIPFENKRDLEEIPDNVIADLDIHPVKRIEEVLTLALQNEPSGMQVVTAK
Bcl-xL conf: counter-screen for MCL1 inhibitors: confirmation of human Bcl-xL inhibitors; GST-Bcl-xL / FITC-Bim BH3 peptide FP binding; inhibition, % at 10.9 µM; 1,700 tested, 54% active; shares compounds with MCL1-BIM inh;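 active = inhibition above a cutoff equal to the mean inhibition of all tested compounds plus 3 SD, cut at about 30% in these data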
MCL1 inh confirm: MCL1-BIM-BH3 interaction inhibition, confirmation; inhibition, % at 10.9 µM; shares compounds with MCL1-BIM inh; GST-MCL1 / FITC-Bim-BH3 fluorescence polarization; 1,700 tested, 61% active;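 active = inhibition above the average of all tested compounds plus 3 SD, cut at about 40% in these data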
Numbers stand for hits.

`C=CCOc1c(Br)cc(C2C3=C(CCCC3=O)N(C)C3=C2C(=O)CCC3)cc1OCC` gave GLD-1 RNA inh inactive, MCL1-BIM inh 43.0, Bcl-xL primary inactive, MEX-5 binding inactive, eLon inh inactive, Bcl-xL conf inactive and MCL1 inh confirm inactive.
`Cc1nnc2c3ccccc3c(-c3ccc(O)cc3)nn12` gave GLD-1 RNA inh inactive, MCL1-BIM inh inactive, Bcl-xL primary inactive, MEX-5 binding inactive and eLon inh inactive.
CCOC(=O)c1cc2c(=O)n3ccccc3nc2n(Cc2ccco2)c1=NC(=O)c1ccc(OC)cc1 was read as GLD-1 RNA inh inactive, MCL1-BIM inh 41, Bcl-xL primary inactive, MEX-5 binding inactive, eLon inh inactive, Bcl-xL conf inactive and MCL1 inh confirm inactive.
`O=C(c1cc(C2CC2)nn1-c1ccccc1)N1CCN(S(=O)(=O)c2ccccc2)CC1` gave eLon inh inactive.
For CC1=C/C(=C/N(C)c2ccccc2)C(=O)S1 the results were GLD-1 RNA inh inactive, MCL1-BIM inh 41, Bcl-xL primary inactive, MEX-5 binding inactive, eLon inh inactive, Bcl-xL conf inactive and MCL1 inh confirm inactive.
`COc1cc(NCCCCC(C)N)c2nccc(C)c2c1` (configuration not stated) gave eLon inh inactive.
Screening O=C(COc1ccccc1C(=O)N/N=C\c1ccc(O)c(O)c1)N/N=C/c1ccc(O)c(O)c1 returned GLD-1 RNA inh inactive, MCL1-BIM inh 56, Bcl-xL primary inactive, MEX-5 binding inactive, eLon inh inactive, Bcl-xL conf 44 and MCL1 inh confirm 81.
`Cc1ccc(S(=O)(=O)CCC(=O)OCC(=O)Nc2cc(C)on2)cc1` gave GLD-1 RNA inh 183, MCL1-BIM inh active, Bcl-xL primary active, MEX-5 binding inactive, eLon inh inactive, Bcl-xL conf inactive and MCL1 inh confirm inactive.
`COc1ccc([N+](=O)[O-])cc1NC(=S)NC(C)=O` gave GLD-1 RNA inh inactive, MCL1-BIM inh inactive, Bcl-xL primary inactive, MEX-5 binding inactive and eLon inh inactive.
Screening CCOC(=O)N1CC=C2C(C#N)=C(N)C(C#N)(C#N)[C@H](c3cccs3)C2C1 (some centres not stated) returned GLD-1 RNA inh inactive, MCL1-BIM inh inactive, Bcl-xL primary inactive, MEX-5 binding inactive and eLon inh inactive.
For O=C(COC(=O)/C(=C/c1cccs1)c1cccs1)NC(c1ccccc1)c1ccccc1 the results were GLD-1 RNA inh inactive, MCL1-BIM inh inactive, Bcl-xL primary inactive, MEX-5 binding inactive and eLon inh inactive.
For O=c1[nH]cnc2sc3c(c12)CN(Cc1ccccc1)CC3 the results were GLD-1 RNA inh inactive, MCL1-BIM inh 58, Bcl-xL primary 73, MEX-5 binding inactive, eLon inh inactive, Bcl-xL conf inactive and MCL1 inh confirm inactive.
`COc1ccc2c(c1)c(CC(=O)OCC(=O)O)c(C)n2C(=O)c1ccc(Cl)cc1` gave GLD-1 RNA inh inactive, MCL1-BIM inh 82, Bcl-xL primary inactive, MEX-5 binding inactive, eLon inh inactive, Bcl-xL conf inactive and MCL1 inh confirm inactive.
Screening COc1ccc(/C=C/C(=O)NC(=S)Nc2cc([N+](=O)[O-])ccc2O)cc1OC returned GLD-1 RNA inh inactive, MCL1-BIM inh 41.1, Bcl-xL primary inactive, MEX-5 binding inactive, eLon inh inactive, Bcl-xL conf inactive and MCL1 inh confirm inactive.
For CCOC(=O)c1cc(CC)sc1NC(=O)CN1CCN(C(=O)c2ccco2)CC1 the results were GLD-1 RNA inh inactive, MCL1-BIM inh inactive, Bcl-xL primary inactive, MEX-5 binding inactive and eLon inh inactive.
For CCOC(=O)C1=C(CSc2nc(CC)c(C)cc2C#N)OC(N)=C(C#N)C1c1ccc(OC)cc1 (configuration not stated) the results were GLD-1 RNA inh inactive, MCL1-BIM inh inactive, Bcl-xL primary inactive, MEX-5 binding inactive and eLon inh inactive.
Cc1ccc(C(=O)Nc2nnc(CC(=O)N/N=C/c3ccncc3)s2)cc1 was read as GLD-1 RNA inh inactive, MCL1-BIM inh inactive, Bcl-xL primary inactive, MEX-5 binding inactive and eLon inh inactive.
`CCOc1ccc(N2C(=O)C3Sc4[nH]c(=O)sc4C(/C=C/c4ccccc4)C3C2=O)cc1` (configuration not stated) gave GLD-1 RNA inh 42, MCL1-BIM inh 42, Bcl-xL primary 57, MEX-5 binding inactive, eLon inh inactive, Bcl-xL conf inactive and MCL1 inh confirm inactive.
O=C(Nc1nc(-c2ccco2)c(-c2ccco2)s1)c1cnccn1 was read as GLD-1 RNA inh inactive, MCL1-BIM inh 102, Bcl-xL primary 33, MEX-5 binding inactive, Bcl-xL conf inactive and MCL1 inh confirm inactive.
Screening Cc1ccc([N+](=O)[O-])c(OCC(O)CNC(C)(C)C)c1 (configuration not stated) returned GLD-1 RNA inh inactive, MCL1-BIM inh inactive, Bcl-xL primary inactive, MEX-5 binding inactive and eLon inh inactive.
`C=CCOc1ccc(C2C3=C(CCCC3=O)N(CC(=O)O)C3=C2C(=O)CCC3)cc1OCC` gave GLD-1 RNA inh inactive, MCL1-BIM inh inactive, Bcl-xL primary inactive, MEX-5 binding inactive and eLon inh inactive.
For Cc1ccc2[nH]c3ccccc3c(=O)c2c1 the results were GLD-1 RNA inh inactive, MCL1-BIM inh inactive, Bcl-xL primary inactive, MEX-5 binding inactive and eLon inh inactive.
For CCCNC(=O)c1ccc2c(=O)c(O)c(C)[nH]c2c1 the results were GLD-1 RNA inh inactive, MCL1-BIM inh inactive, Bcl-xL primary inactive, MEX-5 binding inactive and eLon inh inactive.
For Cc1c(-c2ccc(O)cc2)nc2nc(-c3ccccc3)c(-c3ccccc3)nn12 the results were GLD-1 RNA inh inactive, MCL1-BIM inh 112.2, Bcl-xL primary 118.2, MEX-5 binding inactive, Bcl-xL conf 43.9 and MCL1 inh confirm 54.0.
`COc1cc2ccnc(Cc3cccc(OC)c3OC)c2cc1OC` gave GLD-1 RNA inh inactive, MCL1-BIM inh inactive, Bcl-xL primary inactive, MEX-5 binding inactive and eLon inh inactive.
Screening CCCc1cc(=O)oc2c(CN3CCCC3)c(O)ccc12 returned GLD-1 RNA inh inactive, MCL1-BIM inh inactive, Bcl-xL primary inactive, MEX-5 binding inactive and eLon inh inactive.
FC(F)(F)c1cc(C(F)(F)F)c2ccc(N3CCOCC3)nc2n1 was read as GLD-1 RNA inh inactive, MCL1-BIM inh inactive, Bcl-xL primary inactive, MEX-5 binding inactive and eLon inh inactive.
COC(=O)C1=C(CSc2nc3c(cc2C#N)CN(C)CC3)OC(N)=C(C#N)C1c1ccc(F)cc1 (configuration not stated) was read as GLD-1 RNA inh inactive, MCL1-BIM inh 74, Bcl-xL primary 58, MEX-5 binding inactive, eLon inh inactive, Bcl-xL conf inactive and MCL1 inh confirm inactive.
